# Measured values: PubChem BioAssay (NCATS)
# For some assays here: Entries with a potency or affinity are not part of this list. The source made the active and inactive calls.
# Tests used:
# [1] = Ebola virus entry assay, green fluorescence channel
# [2] = Ebola virus entry assay, blue channel fluorescence
# For efficacy in this document: 0% is about no effect.
SMILES,efficacy [1],outcome [2],AC50 [2],AC50 [1]
O=C(O)COCCN1CCN(C(c2ccccc2)c2ccc(Cl)cc2)CC1 (configuration not stated),-24.1% (inactive),inactive,,
Cc1ccccc1C(=O)Nc1ccc(C(=O)N2CCCC(O)c3cc(Cl)ccc32)c(C)c1 (configuration not stated),54.1% (inactive),inactive,,
CCc1c2c(nc3ccc(OC(=O)N4CCC(N5CCCCC5)CC4)cc13)-c1cc3c(c(=O)n1C2)COC(=O)[C@]3(O)CC,45.7% (inactive),inactive,,
O[C@@H](CNC[C@H](O)[C@H]1CCc2cc(F)ccc2O1)[C@@H]1CCc2cc(F)ccc2O1,-189% (inactive),,11.2 µM (active),
CO[C@@]12[C@H](COC(N)=O)C3=C(C(=O)C(C)=C(N)C3=O)N1C[C@@H]1N[C@@H]12,19.7% (inactive),inactive,,
CNCCc1ccccn1,-10.7% (inactive),inactive,,
CCOC(=O)[C@H](CCc1ccccc1)N[C@@H](C)C(=O)N1Cc2cc(OC)c(OC)cc2C[C@H]1C(=O)O,30.5% (inactive),inactive,,
Cc1[nH]c(=O)c(C#N)cc1-c1ccncc1,-19.3% (inactive),inactive,,
CCCCC1=NC2(CCCC2)C(=O)N1Cc1ccc(-c2ccccc2-c2nn[nH]n2)cc1,32.1% (inactive),inactive,,
Cc1ccc(NC(=O)c2ccc(CN3CCN(C)CC3)cc2)cc1Nc1nccc(-c2cccnc2)n1,71.5% (inactive),inactive,,
COc1c(C)c2c(c(O)c1C/C=C(\C)CCC(=O)OCCN1CCOCC1)C(=O)OC2,-9.5% (inactive),inactive,,
COc1cc(NC(C)CCCN)c2ncccc2c1 (configuration not stated),-153% (inactive),inactive,,
Cc1ccc(-n2[nH]c(C)c(N=Nc3cccc(-c4cccc(C(=O)O)c4)c3O)c2=O)cc1C,128% (inactive),inactive,,
O=C(CCCCCCC(=O)Nc1ccccc1)NO,-11.4% (inactive),inactive,,
CCN(CC)CCNC(=O)c1cc(Cl)c(N)cc1OC,-12.5% (inactive),inactive,,
CC[C@@]1(O)C(=O)OCc2c1cc1n(c2=O)Cc2cc3c(CN(C)C)c(O)ccc3nc2-1,,inactive,,31.6 µM (active)
CC[C@@H]([C@H](C)O)n1ncn(-c2ccc(N3CCN(c4ccc(OC[C@@H]5CO[C@@](Cn6cncn6)(c6ccc(F)cc6F)C5)cc4)CC3)cc2)c1=O,27.6% (inactive),,10 µM (active),
NC(=O)N1c2ccccc2CC(=O)c2ccccc21,-11.2% (inactive),inactive,,
Cc1oncc1C(=O)Nc1ccc(C(F)(F)F)cc1,-17.5% (inactive),inactive,,
CSc1ccc2c(c1)N(CCC1CCCCN1C)c1ccccc1S2 (configuration not stated),-213% (inactive),,10 µM (active),
Cc1ccc(-c2cc(C(F)(F)F)nn2-c2ccc(S(N)(=O)=O)cc2)cc1,26.9% (inactive),inactive,,
CCCN1C[C@H](CSC)C[C@@H]2c3cccc4[nH]cc(c34)C[C@H]21,14.5% (inactive),inactive,,
CNCCCC1c2ccccc2C=Cc2ccccc21,60.1% (inactive),,11.2 µM (active),
Cc1ccc(C(=O)c2cc(O)c(O)c([N+](=O)[O-])c2)cc1,31.1% (inactive),inactive,,
OCCN(CCO)c1nc(N2CCCCC2)c2nc(N(CCO)CCO)nc(N3CCCCC3)c2n1,489% (inactive),inactive,,
CC[N+](C)(C)c1cccc(O)c1,-13.4% (inactive),inactive,,

SMILES,efficacy [1],outcome [2],AC50 [2],AC50 [1]
CN1CCN(C(c2ccccc2)c2ccccc2)CC1,84.8% (inactive),inactive,,
CN(C)CCC[C@@]1(c2ccc(F)cc2)OCc2cc(C#N)ccc21,55% (inactive),inactive,,
O=C1NC(c2ccccc2)(c2ccccc2)C(=O)N1COP(=O)(O)O,-16% (inactive),inactive,,
CCC(=O)O[C@H]1[C@H](O[C@@H]2[C@@H](C)[C@H](O[C@H]3C[C@@](C)(OC)[C@@H](O)[C@H](C)O3)[C@@H](C)C(=O)O[C@H](CC)[C@@](C)(O)[C@H](O)[C@@H](C)C(=O)[C@H](C)C[C@@]2(C)O)O[C@H](C)C[C@@H]1N(C)C,131% (inactive),inactive,,
CN(C)CCc1c[nH]c2ccc(C[C@H]3COC(=O)N3)cc12,-13.2% (inactive),inactive,,
CN(C)CCC=C1c2ccccc2C=Cc2ccccc21,108% (inactive),inactive,,
COC(=O)C1=C(C)NC(C)=C(C(=O)OCC(C)C)C1c1ccccc1[N+](=O)[O-] (configuration not stated),55.8% (inactive),inactive,,
Cc1c(O)cccc1C(=O)N[C@@H](CSc1ccccc1)[C@H](O)CN1C[C@H]2CCCC[C@H]2C[C@H]1C(=O)NC(C)(C)C,83.4% (inactive),inactive,,
COc1ccccc1OCC(O)COC(N)=O (configuration not stated),-13% (inactive),inactive,,
CN1CCC[C@@H]1CCO[C@](C)(c1ccccc1)c1ccc(Cl)cc1,-151% (inactive),,3.55 µM (active),
CO/N=C1\CN(c2nc3c(cc2F)c(=O)c(C(=O)O)cn3C2CC2)CC1CN (configuration not stated),-13.2% (inactive),inactive,,
CCCCc1oc2ccc(NS(C)(=O)=O)cc2c1C(=O)c1ccc(OCCCN(CCCC)CCCC)cc1,-249% (inactive),,7.08 µM (active),
CNCCCN1c2ccccc2CCc2ccccc21,91.8% (inactive),inactive,,
CCN(CC)CCNC(=O)c1c(C)[nH]c(/C=C2\C(=O)Nc3ccc(F)cc32)c1C,-131% (inactive),,3.55 µM (active),
COc1cc2c(cc1OC)C(=O)C(CC1CCN(Cc3ccccc3)CC1)C2 (configuration not stated),108% (inactive),inactive,,
COc1ccc(-c2cc(=S)ss2)cc1,-17.7% (inactive),inactive,,
CO[C@H]1C=CO[C@@]2(C)Oc3c(C)c(O)c4c(O)c(c(/C=N/N5CCN(C)CC5)c(O)c4c3C2=O)NC(=O)/C(C)=C\C=C[C@H](C)[C@H](O)[C@@H](C)[C@@H](O)[C@@H](C)[C@H](OC(C)=O)[C@@H]1C,60.3% (inactive),inactive,,
COc1ccc([C@@H]2Sc3ccccc3N(CCN(C)C)C(=O)[C@@H]2OC(C)=O)cc1,53.7% (inactive),inactive,,
CC(C)[N+](C)(CCOC(=O)C1c2ccccc2Oc2ccccc21)C(C)C,-23.3% (inactive),inactive,,
CC(C)NC[C@@H](O)COc1ccc(CC(N)=O)cc1,-16.3% (inactive),inactive,,
NC(=O)C(c1ccccc1)(c1ccccc1)[C@@H]1CCN(CCc2ccc3c(c2)CCO3)C1,91.3% (inactive),inactive,,
NC(=O)c1cn(Cc2c(F)cccc2F)nn1,-11.2% (inactive),inactive,,
Nc1cccc2c1CN(C1CCC(=O)NC1=O)C2=O (configuration not stated),15.2% (inactive),inactive,,
NC12CC3CC(CC(C3)C1)C2,15% (inactive),inactive,,
CC(N)C12CC3CC(CC(C3)C1)C2 (configuration not stated),56.9% (inactive),inactive,,
COc1cc2nc(N(C)CCCNC(=O)C3CCCO3)nc(N)c2cc1OC (configuration not stated),46.7% (inactive),inactive,,

SMILES,efficacy [1],outcome [2],AC50 [2],AC50 [1]
CC(=O)O[C@]1(C(C)=O)CC[C@H]2[C@@H]3C=C(C)C4=CC(=O)CC[C@]4(C)[C@H]3CC[C@@]21C,20% (inactive),inactive,,
N[C@@H]1C[C@H]1c1ccccc1,-26.4% (inactive),inactive,,
CC(C)(C#N)c1cc(Cn2cncn2)cc(C(C)(C)C#N)c1,15% (inactive),inactive,,
O=C1NC(=O)C(c2ccccc2)(c2ccccc2)N1,9.61% (inactive),inactive,,
CO/N=C(\C(=O)N[C@@H]1C(=O)N2C(C(=O)O)=C(CSc3nc(=O)c(O)nn3C)CS[C@H]12)c1csc(N)n1,11.1% (inactive),inactive,,
CC[C@@H](CO)NC(=O)[C@@H]1C=C2c3cccc4c3c(cn4C)C[C@H]2N(C)C1,9.51% (inactive),inactive,,
CN1C(CCl)Nc2cc(Cl)c(S(N)(=O)=O)cc2S1(=O)=O (configuration not stated),-11.6% (inactive),inactive,,
CCC(C(N)=O)N1CCCC1=O (configuration not stated),-12.2% (inactive),inactive,,
COC(=O)C(c1ccccc1Cl)N1CCc2sccc2C1 (configuration not stated),27.9% (inactive),inactive,,
Cc1cccc(Nc2ccccc2C(=O)O)c1C,32.2% (inactive),inactive,,
Cc1nc(-c2ccc(OCC(C)C)c(C#N)c2)sc1C(=O)O,65.9% (inactive),inactive,,
CN(CCOc1ccc(NS(C)(=O)=O)cc1)CCc1ccc(NS(C)(=O)=O)cc1,20.2% (inactive),inactive,,
C[n+]1ccccc1/C=N/O,-22% (inactive),inactive,,
CN1C[C@H]2c3ccccc3Oc3ccc(Cl)cc3[C@@H]2C1,60.4% (inactive),inactive,,
O=C(O)c1ccc(-n2nc(-c3ccccc3O)nc2-c2ccccc2O)cc1,48% (inactive),inactive,,
Cc1onc(-c2c(Cl)cccc2Cl)c1C(=O)N[C@@H]1C(=O)N2[C@@H]1SC(C)(C)[C@@H]2C(=O)O,26.4% (inactive),inactive,,
COc1ccccc1OCCNCC(O)COc1cccc2[nH]c3ccccc3c12 (configuration not stated),67.7% (inactive),,11.2 µM (active),
CNS(=O)(=O)Cc1ccc2[nH]cc(CCN(C)C)c2c1,17.1% (inactive),inactive,,
CC(CN1c2ccccc2Sc2ccccc21)N(C)C (configuration not stated),81.3% (inactive),inactive,,
NCC(CC(=O)O)c1ccc(Cl)cc1 (configuration not stated),-35.7% (inactive),inactive,,
CCCN(CCC)CCc1cccc2c1CC(=O)N2,29.5% (inactive),inactive,,
NC1[C@H]2CN(c3nc4c(cc3F)c(=O)c(C(=O)O)cn4-c3ccc(F)cc3F)C[C@@H]12 (some centres not stated),-13.1% (inactive),inactive,,
CC(C)(C(=O)O)c1ccc(C(O)CCCN2CCC(C(O)(c3ccccc3)c3ccccc3)CC2)cc1 (configuration not stated),-13% (inactive),inactive,,
Cc1ccc(S(=O)(=O)NC(=O)NN2CC3CCCC3C2)cc1 (configuration not stated),-32.1% (inactive),inactive,,
